Compound activity as filed in PubChem BioAssay.
Sampled rows, rich in hits. Any-hit rate of the full collection: about 2.4%.
Pol beta inh: qHTS Assay for Inhibitors of DNA Polymerase Beta | Pol beta primer extension/strand displacement, fluorescence kinetic | 340,000 compounds, 1.3% hits | Potency, µM (highest dose often 114 µM), without a hit: top-dose activity change, negative = inhibition, hits mostly inhibitors | P06746 | AID 485314, 2010; also: % is scaled to controls: 0 for no effect and ±100 for the full control effect
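Curves were derived by four-parameter Hill fits of normalized qHTS data. The kinetic fluorescent primer-extension read was taken at 0 and 10 min after 50 nM substrate, following a 15 min room-temperature preincubation of 10 nM enzyme with compounds.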
WRN helicase inh-1: qHTS for Inhibitors of WRN Helicase; Bifunctional 3'-5' exonuclease/ATP-dependent helicase WRN (Homo sapiens), Q14191; WRN helicase unwinding, fluorescent forked duplex, kinetic; Potency, µM (titrated, usually from 114 µM), for inactives: top-dose activity change, negative = inhibition, most hits filed as inhibitors; 360,000 compounds, 0.46% hits; also: % is scaled to controls: 0 for no effect and ±100 for the full control effect; nearly all actives have a fitted effect of over 55% in size
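Fluorescence dequenching readout, ex 525 nm/em 598 nm, kinetic mode: forked duplex DNA (100 nM final) with adjacent fluorophore and quencher unwound by WRN (20 nM final) with 2 mM ATP. Compound preincubation 15 min, room temperature.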
Pol eta inh-1: qHTS for Inhibitors of Polymerase Eta | DNA polymerase eta (Homo sapiens), Q9Y253 | recombinant Pol eta, fluorescent DNA replication assay | Potency, µM (series often up to 114 µM), for the others: at the highest dose activity change, negative = inhibition, actives largely listed as inhibitors | 390,000 compounds, 1.2% hits | AID 588591, 2011; also: % is scaled to controls: 0 for no effect and ±100 for the full control effect
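Pol eta at 10 nM preincubated with compounds 15 min at room temperature; reaction started with fluorescent substrate (50 nM final) and read kinetically at 0 and 10 min.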
Pol kappa inh-1: qHTS for Inhibitors of Polymerase Kappa; purified Pol kappa, fluorescent DNA synthesis assay, 10 min; Potency, µM (top dose mostly 107 µM), without a hit: at the top dose activity, negative = inhibition, actives largely listed as inhibitors; 400,000 compounds, 0.53% hits; also: % is scaled to controls: 0 for no effect and ±100 for the full control effect
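First, compounds were pin-transferred onto 10 nM Pol kappa. After 15 min at room temperature, substrate was added to 50 nM final. Fluorescence was then measured kinetically at 0 and 10 min.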
FEN1 inh: qHTS Assay for the Inhibitors of Human Flap endonuclease 1 (FEN1). 390,000 compounds, 0.35% hits. Recombinant FEN1 flap cleavage, fluorescence, 15 min. Potency, µM (doses to about 114 µM), for the others: at the top dose activity change, negative = inhibition, hits mostly inhibitors; also: % is scaled to controls: 0 for no effect and ±100 for the full control effect; nearly all actives have a fitted effect of over 65% in size
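Quantitative HTS format: each compound was titrated, incubated with 10 nM nuclease for 15 min at room temperature, then challenged with flap substrate at 50 nM final. Signal change over 15 min gave concentration–effect curves.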
Pol iota inh: qHTS for Inhibitors of Polymerase Iota; DNA polymerase iota (Homo sapiens), Q9UNA4; Pol iota fluorescent replication assay, 10 min; Potency, µM (titrated, usually from 115 µM), without a hit: at the top dose activity, negative = inhibition, actives largely listed as inhibitors; 390,000 compounds, 1% hits
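Fluorescent replication assay read twice, at 0 min and 10 min after adding 50 nM (final) substrate. Enzyme (10 nM) and compounds were first incubated 15 min at room temperature; enzyme-free buffer wells were negative controls.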
PGK validate: qHTS for inhibitors of Phosphogylcerate Kinase: Hit Validation Screen; Potency, µM (series often up to 57.5 µM), inactives show at the top dose activity change, negative = inhibition, most hits filed as inhibitors; TbPGK coupled GAPDH assay, Kinase-Glo luminescence; 500 compounds, 79% hits; shares compounds with Pol kappa inh-1; also: % is scaled to controls: 0 for no effect and ±100 for the full control effect; nearly all actives have a fitted effect of over 65% in size
POLI cherry-pick: qHTS for Inhibitors of Polymerase Iota: Confirmatory Assay for Cherry-picked Compounds | 1,500 compounds, 77% hits | Potency, µM, usual class: inhibitors | shares compounds with Pol kappa inh-1 | Pol iota primer extension, TAMRA/BHQ fluorescence
Pol kappa inh-2: qHTS for Inhibitors of Polymerase Kappa: Confirmatory Assay for Cherry-picked Compounds | shares compounds with Pol eta inh-1 | purified Pol-kappa, fluorescent strand-displacement substrate | Potency, µM, actives largely listed as inhibitors | 920 compounds, 76% hits | AID 720501, 2013
Pol eta inh-2: qHTS for Inhibitors of Polymerase Eta: Confirmatory Assay for Cherry-picked Compounds; shares compounds with Pol eta inh-1; Pol eta primer extension, TAMRA/BHQ fluorescence, 10 min; Potency, µM, hits mostly inhibitors; 2,600 compounds, 64% hits; AID 720502, 2013
WRN helicase inh-2: qHTS for Inhibitors of WRN Helicase: Confirmatory Assay for Cherry-picked Compounds. shares compounds with WRN helicase inh-1. WRN helicase DNA unwinding, fluorescence kinetic. Potency, µM (highest dose often 57.1 µM), inactives show at the highest dose activity, negative = inhibition, hits mostly inhibitors. 610 compounds, 63% hits. AID 720497, 2013; also: nearly all actives have a fitted effect of over 65% in size
TO DNA binding: qHTS for Inhibitors of WRN Helicase: Thiazole Orange DNA Binding Counterscreen; shares compounds with WRN helicase inh-1; thiazole orange DNA binding displacement, fluorescence; Potency, µM (series often up to 57.1 µM), inactives show at the highest dose activity change, negative = inhibition, usual class: inhibitors; 610 compounds, 10% hits; AID 720499, 2013;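 also: drop in dye fluorescence marks compound binding to DNA; % is scaled to controls: 0 for no effect and ±100 for the full control effect; nearly all actives have a fitted effect of over 60% in size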
BLM counter: qHTS for Inhibitors of WRN Helicase: BLM Helicase Counterscreen for WRN Inhibitors. 610 compounds, 60% hits. shares compounds with WRN helicase inh-1. Potency, µM (top dose mostly 57.1 µM), for the others: at the top dose activity change, negative = inhibition, most hits filed as inhibitors. Recombinant BLM helicase DNA unwinding, red fluorescence. AID 720503, 2013; also: nearly all actives have a fitted effect of over 60% in size
An asterisk follows results filed as active; ? = inconclusive; / = no result shown. Calls follow the shape of the dose curve; as a rule, active = well fitted curve in the direction sought with a large enough effect; inconclusive = small, poorly fitted or top-dose-only effect, or another doubt; inactive = no such curve, though single readings can be large; an effect the other way counts as inactive or inconclusive. Potency is read from the fitted curve at half-maximal effect.

SMILES	Pol beta inh	WRN helicase inh-1	Pol eta inh-1	Pol kappa inh-1	FEN1 inh	Pol iota inh	POLI cherry-pick	Pol eta inh-2	WRN helicase inh-2	TO DNA binding	BLM counter	others
O=C(CCc1ccc(O)c(O)c1)N/N=C/c1cc2c(cc1[N+](=O)[O-])OCO2	25µM*	?	18µM*	25µM*	?	32µM*	?	30*	22µM*	30µM*	8.6µM*
O=C1C=C(c2ccccc2)OC2(CCCC2)O1	-3%	0%	9%	-11%	0%	12%	/	/	/	/	/
O=S1(=O)CC/C(=N/Nc2ccc(C(F)(F)F)cn2)c2cc(F)ccc21	2%	-30%	1%	3%	-5%	73%	/	/	/	/	/
COc1cccc(-c2nc(CS(=O)CC(=O)NC3CC3)c(C)o2)c1 (centres undefined)	-1%	-2%	3%	-25%	17%	1%	/	/	/	/	/
O=C(CCCN1C(=O)/C(=C/c2ccco2)SC1=S)Nc1cccc(C(=O)O)c1	3.2µM*	35µM*	20µM*	22µM*	?	14µM*	24*	15*	19µM*	-8%	19µM*
